Laboratory results published in PubChem BioAssay AID2669 (National Center for Advancing Translational Sciences (NCATS), 2010).
Records with an inconclusive call do not appear. Activity calls are given as the source filed them. Calls follow the shape of the dose curve; as a rule, active = well fitted inhibition curve with a large enough effect; inconclusive = small, poorly fitted or top-dose-only effect, or effect the other way; inactive = flat fitted curve, though single readings scatter.

Assay: qHTS Assay Multiplex Screening to Identify Dual Action Probes in a Cell Model of Huntington: Cytoprotection (Protease relase)
Details: PC12 HttQ103 cells, Cytotox-Glo protease release, 40 h; series mostly up to 46.1 µM
In short: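 Inducible PC12 line expressing HTT exon 1 (Q103)-GFP, induced with 100 nM tebufenozide (final) and treated with compounds. Cytoprotection read as released protease activity by Cytotox-Glo luminescence.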

Compound	Potency
COc1ccc2cc3cc(C(=O)N4CCN(c5ccccc5)CC4)oc3nc2c1	2.24 µM (active)
Cn1nnnc1Sc1ncnc2scc(-c3ccccc3Br)c12	14.1 µM (active)
CC(=O)Oc1cccc(C(=O)O)c1OC(C)=O	inactive
Cc1cc(NC(=O)CCS(=O)(=O)c2nc(-c3ccccc3)cc(C(F)(F)F)n2)no1	inactive
C=C1CCC2[C@](C)(CO)[C@H](O)CC[C@@]2(C)[C@@H]1C/C=C1/C(=O)OC[C@H]1O (stereo partly drawn)	inactive
O=C(Nc1cccnc1)Nc1ccccc1Cl	3.16 µM (active)
Cn1nnnc1Sc1ncnc2scc(I)c12	11.2 µM (active)
CCOC(=O)N1CCN(C(=O)CSCC(=O)Nc2nc(-c3ccc(-c4ccccc4)cc3)cs2)CC1	3.16 µM (active)
O=C(Nc1ccc(Cl)cc1C(F)(F)F)C(Sc1cccc[n+]1[O-])c1ccccc1 (stereo not drawn)	inactive
Cn1nnnc1Sc1ncnc2scc(-c3cccc([N+](=O)[O-])c3)c12	12.6 µM (active)
CC(=O)c1cccc(-c2csc3ncnc(Sc4nnnn4C)c23)c1	7.08 µM (active)
O=C(O)/C=C/C(O)c1ccc(Cl)cc1 (stereo not drawn)	inactive
O=[N+]([O-])c1ccc(O)c2ncccc12	22.4 µM (active)
CCOC(=O)c1sc2nc(N3CCOCC3)c3c(c2c1N)CCN(C)C3	inactive
CN1C(=O)C2(c3ccccc31)C1CCCC=C1C(C#N)=C(N)C2(C#N)C#N (stereo not drawn)	inactive
CC(=O)Nc1ccc(S(=O)(=O)N2CCSC2c2ccccc2)cc1 (stereo not drawn)	inactive
Cn1nnnc1Sc1ncnc2scc(-c3cccc(Cl)c3)c12	11.2 µM (active)
CCOC(=O)c1noc(C)c1C(=O)Nc1cccc(F)c1	7.08 µM (active)
COC(=O)c1ccc(NC(=O)CN2C(=O)CSC2=O)cc1	inactive
Cn1nnnc1Sc1ncnc2scc(-c3cc4ccccc4o3)c12	7.08 µM (active)
Cn1nnnc1Sc1ncnc2scc(-c3ccccc3[N+](=O)[O-])c12	20 µM (active)
COC(=O)C(O)(CC(=O)Nc1ccc(OC(F)(F)F)cc1)C(F)(F)F (stereo not drawn)	inactive
CCOC(=O)c1sc2nc(N3CCOCC3)c3c(c2c1N)CC(C)(C)N(C)C3	inactive
